These results are taken from PubChem BioAssay (NCATS).

Inconclusive results are not listed. A number with no mark means an inactive call. Calls of active or inactive are those of the source. The call rests on the fitted dose curve; in most records, active means well fitted cell-killing curve with a large enough effect; inconclusive means small, poorly fitted or top-dose-only effect, or effect the other way; inactive means no such curve, though single readings can be large or run the other way.
Potency means the concentration at half of the fitted maximal effect.

A short description of this assay: Viability qHTS for spleen associated tyrosine kinase inhibitor (SYKi) drug resistant MV4-11 cells (AID 1963824). Further: nearly all actives have a fitted effect of over 35% in size. To be noted: SYKi-resistant MV4-11 viability, CellTiter-Glo, 72 h; series mostly up to 45 µM; viability, % of control: at the top concentration. The procedure, abridged: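 SYK inhibitor-resistant MV4-11 AML cells, 500 per well, added to predispensed compounds and incubated 72 hr at 37 C, 5% CO2. Viability measured by CellTiter-Glo luminescence after 10 min at room temperature.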
On the technique in general: qHTS replaces the single test concentration by a dilution series.
Turning to `CC1=CC(=O)C2C(C)(C)CCC[C@]2(C)[C@H]1CC[C@H](C)CC(=O)O` (stereo not given in full), the “viability, % of control” value was 74.9%.

`C/C=C/C=C/C=C/C(=O)O[C@@H]1C=C(CO)C(O)(C(=O)OC)[C@@]2(C)CCCC(C)(C)C12` (stereo not given in full): the Potency is 10 µM (active).

As for `CC1OC2OC(=O)C3(C)CC4C5(CO5)C5=CC(=O)OC(C)(C)C5=CC(=O)C4(C)C(C1=O)C23` (stereo not given), the Potency is 5.02 µM (active).

Consider `C=C(C)C1Cc2cc(C(=O)OC3OC(CO)C(O)C(O)C3O)ccc2O1` (stereo not given), for which the “viability, % of control” value is 77.5%.

For the compound `CCC(C)C(=O)O[C@H]1CCC=C2C=C[C@H](C)[C@H](CC[C@@H](O)C[C@@H](O)CC(=O)O)[C@H]21` (stereo not given in full), the Potency is 10 µM (active).

Take `CC(Cc1cccc(C(F)(F)F)c1)NCCOC(=O)c1ccccc1` (stereo not given): the “viability, % of control” value is 85.5%.

In the case of `COc1cc(/C=C2\CC[C@H]3COC[C@@H](c4cc(F)c(F)c(F)c4)N3C2=O)ccc1-n1cnc(C)c1`, the Potency is 13 µM (active).

With `Cc1ccc2c(Nc3ccc(Cl)cc3)nccc2c1Nc1ncccc1-c1ncnc2nc[nH]c12`, the Potency was 2.31 µM (active).

For `O=C(Nc1cnccc1Cl)N1CCN(Cc2ccc3c(c2)OC(F)(F)O3)CC1`, the Potency is 5.9 µM (active).

In the case of `CCC(=O)O[C@]1(C(=O)CCl)[C@@H](C)C[C@H]2[C@@H]3C[C@H](F)C4=CC(=O)C=C[C@]4(C)[C@@]3(F)[C@@H](O)C[C@@]21C`, the Potency was 18.4 µM (active).

For `CCC(C)(OC(C)=O)C(=O)O[C@H]1[C@H](OC(C)=O)[C@]2(CO)[C@H](O)[C@H](O)[C@]3(C)C(=CCC4[C@@]5(C)CC[C@H](O[C@@H]6O[C@H](C(=O)O)[C@@H](O)[C@H](O[C@@H]7OC[C@H](O)[C@H](O[C@@H]8OC[C@H](O)[C@H](O)[C@H]8O)[C@H]7O)[C@H]6O[C@@H]6O[C@H](CO)[C@@H](O)[C@H](O)[C@H]6O)C(C)(C)C5CC[C@]43C)[C@@H]2CC1(C)C` (stereo not given in full), the Potency was 2.45 µM (active).

`COC(=O)[C@]1(C)CCC[C@@]2(C)C(=O)CC[C@H]3C(=O)C=C(CC[C@@H]21)C3O` (stereo not given in full): the “viability, % of control” value was 91.2%.

Take `Nc1nc2c(c(=O)[nH]1)C[C@@H](CCc1ccc(C(=O)N[C@@H](CCC(=O)O)C(=O)O)cc1)CN2`: the Potency was 0.0092 µM (active).

Take `N#CC(CCCN1CCC(O)(c2ccc(Cl)cc2)CC1)(c1ccccc1)c1ccccc1`: the Potency was 5.8 µM (active).

`CC(=O)Nc1nc(C)c(-c2nc(N3CCCC(O)C3)no2)s1` (stereo not given): the Potency was 16.4 µM (active).

Regarding `CC(=O)O[C@@H]1CC2C(/C=C(\C)C(=O)[C@@]3(O)C[C@@H](C)[C@H](OC(=O)c4ccccc4)C3/C=C/1C)C2(C)C` (stereo not given in full), the Potency was 10 µM (active).

`CC(=O)NC(C(=O)O[C@H]1CCC(C)(C)[C@@H]2CC=C3C(=O)OCC3(O)[C@@]12C)C(C)C` (stereo not given in full): the Potency is 3.6 µM (active).

As for `COc1cc(N(C)CCN(C)C)c(N)cc1Nc1nccc(-c2cn(C)c3ccccc23)n1`, the Potency is 10.3 µM (active).

With `NC(=O)[C@H]1CCCCc2c1[nH]c1ccc(Cl)cc21`, the “viability, % of control” value is 85.9% [at 17.3 µM].

`C=C1C(O[C@@H]2O[C@H](CO)[C@@H](O)[C@H](O)[C@@H]2O)CC2C(C)(C)C(O)CCC2(C)C1CC/C(C)=C\CO` (stereo not given in full): the “viability, % of control” value was 86.7% [at 17.3 µM].

`C/C=C(\C)C(=O)O[C@@H]1[C@@H](C)[C@]2(O)[C@@H]3C=C(C)C(=O)[C@H]3CC(CO)=C[C@H]2C2C(C)(C)[C@@]21OC(=O)C(C)CC` (stereo not given in full): the Potency was 0.448 µM (active).

In the case of `Cc1cc(F)c(Nc2ncnc3cc(OCc4ccccc4)ccc23)cc1O`, the Potency is 14.6 µM (active).

For the compound `CC1CCCC(SCC(O)C(=O)O)CC(=O)c2c(O)cc(O)cc2CC(=O)O1` (stereo not given), the Potency is 2.24 µM (active).

Turning to `O=C(OCCOCCO)c1ccccc1Nc1cccc(C(F)(F)F)c1`, the Potency is 14.6 µM (active).

`Cc1ccc(Cl)c(Nc2ccccc2C(=O)O)c1Cl`: the Potency is 15 µM (active).

On to `O=S(=O)(Nc1ccc(C(O)(C(F)(F)F)C(F)(F)F)cc1)c1cccs1`, for which the Potency is 16.4 µM (active).

With `CC(=O)OC1C(OC(=O)c2ccccc2)C2C(C)(C)CCC(OC(C)=O)C2(C)C23CCC(C)(C2)C(=O)CC13` (stereo not given), the Potency is 10 µM (active).

With `CCC/C=C/C=C/C1CC(O)C2(O)C(=O)OCC12` (stereo not given), the “viability, % of control” value is 87.1%.

Consider `C/C=C1\[C@H](O[C@@H]2O[C@H](CO)[C@@H](O)[C@H](O)[C@H]2O)OC=C2C(=O)OCCc3ccc(O)c(c3)Oc3ccc(cc3)CCOC(=O)C[C@H]21`, for which the Potency is 3.85 µM (active).

Consider `FC(F)(F)c1ccc(/C=C/c2nc(COc3ccc(CCCCn4ccnn4)cc3)co2)cc1`, for which the Potency was 0.0263 µM (active).
